# Laboratory results taken from the supplement of paper PMC10849652.
# About 7,900 targets were measured; listed, in parts, are those with a hit and a random draw of the rest. About 0.6% of all pairs of compound and target were hits. A number with no mark means an inactive call.
# Key:
# Experiment in all cases: log2 fold change, soluble protein after heating vs DMSO (PISA); higher = thermal stabilisation; K562 cells, 10 uM, 30 min; active = over 0.2 and 3.5 SD of the protein, either way, in both replicates (recomputed)
# erlotinib = compound: C#Cc1cccc(Nc2ncnc3cc(OCCOC)c(OCCOC)cc23)c1 [erlotinib]
# Method in brief: (§1)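 For each measurement, 10 μM compound was applied for 30 min to K562 cells at 2×10^6 cells/mL. Aliquots were heated for 3 min across 48°C-58°C, pooled, and extracted in PBS with 0.5% NP-40 at 4°C; the supernatant after 21,000xg for 90 min was soluble protein. This was quantified by TMTpro 16plex LC-MS/MS with channel sums equalised, and thermal stability was reported relative to control samples from duplicates, on a log2 fold-change scale.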
# [1] = compound: C/C(=N\NC(=O)C1=CC(=CC=C1)S(=O)(=O)N2CCOCC2)/C3=C(C=CC(=C3)Cl)O
# Method in brief: as §1
# [2] = compound: C1=CC(=C(C=C1Cl)C2=NC3=NC=CN=C3C(=N2)NC4=CC=NC=C4)F
# Method in brief: as §1
# [3] = compound: C1=CC(=CC=C1C2=NC3=C(N2)C=C(C=C3)C(=O)N)OC4=CC=C(C=C4)Cl
# Method in brief: as §1
# [4] = compound: C1=CC2=C(C=CC(=C2)/C=C\3/C(=O)NC(=NCC4=CC=CS4)S3)N=C1
# Method in brief: as §1
# [5] = compound: C1=CC2=NC=CN=C2C=C1/C=C/3\C(=O)NC(=O)S3
# Method in brief: as §1
# [6] = compound: C1=CC=C(C=C1)C2=NC(=C(N2)C3=CC=NC=C3)C4=CC(=C(C=C4)Cl)O
# Method in brief: as §1
# [7] = compound: C1=CC=C2C(=C1)C3=NNC4=CC=CC(=C43)C2=O
# Method in brief: as §1
# [8] = compound: C1CCN(C1)C(=O)NC2=CC=CC(=C2)NC3=NC=C(C(=N3)NCCC4=CN=CN4)Br
# Method in brief: as §1
# [9] = compound: C1CN(CCC1(CC2=CC=C(C=C2)Cl)N)C3=NC=NC4=C3C=CN4
# Method in brief: as §1
# IRAK-1-4 Inhibitor I = compound: C1COCCN1CCN2C3=CC=CC=C3N=C2NC(=O)C4=CC(=CC=C4)[N+](=O)[O-] [IRAK-1-4 Inhibitor I]
# Method in brief: as §1
# ibrutinib = compound: C=CC(=O)N1CCC[C@@H](n2nc(-c3ccc(Oc4ccccc4)cc3)c3c(N)ncnc32)C1 [ibrutinib]
# Method in brief: as §1
# [10] = compound: CC(=O)c1cnc2ccc(-c3cc(Cl)c(O)c(Cl)c3)nc2c1N[C@H]1CC[C@H](CN(C)C)CC1
# Method in brief: as §1
# ralimetinib = compound: CC(C)(C)Cn1c(N)nc2ccc(-c3[nH]c(C(C)(C)C)nc3-c3ccc(F)cc3)nc21 [ralimetinib]
# Method in brief: as §1
# [11] = compound: CC(C)(O)CC(=O)NCCn1ccc2ncnc(Nc3ccc(Oc4cccc(C(F)(F)F)c4)c(Cl)c3)c21
# Method in brief: as §1
# [12] = compound: CC(C)C1=C2N=C(C=C(N2N=C1)NCC3=CC=CC=C3)NCCCCCCN
# Method in brief: as §1
# [13] = compound: CC(C)C[C@@H](C=O)NC(=O)[C@H](CC(C)C)NC(=O)[C@H](CC(C)C)NC(=O)OCc1ccccc1
# Method in brief: as §1
# pinometostat = compound: CC(C)N(C[C@H]1O[C@@H](n2cnc3c(N)ncnc32)[C@H](O)[C@@H]1O)[C@H]1C[C@@H](CCc2nc3cc(C(C)(C)C)ccc3[nH]2)C1 [pinometostat]
# Method in brief: as §1
# [14] = compound: CC1=C(C(CC(=O)N1)C2=CC=C(C=C2)C(F)(F)F)C(=O)NC3=C(C=C4C(=C3)C=NN4)F
# Method in brief: as §1
# [15] = compound: CC1=C(C2=C(C=C1)C(=O)C3=CC=CC=C3N2CCCN)C
# Method in brief: as §1
# Chain of UniProt Q9BTE6 (Q9BTE6 whole entry, looked up): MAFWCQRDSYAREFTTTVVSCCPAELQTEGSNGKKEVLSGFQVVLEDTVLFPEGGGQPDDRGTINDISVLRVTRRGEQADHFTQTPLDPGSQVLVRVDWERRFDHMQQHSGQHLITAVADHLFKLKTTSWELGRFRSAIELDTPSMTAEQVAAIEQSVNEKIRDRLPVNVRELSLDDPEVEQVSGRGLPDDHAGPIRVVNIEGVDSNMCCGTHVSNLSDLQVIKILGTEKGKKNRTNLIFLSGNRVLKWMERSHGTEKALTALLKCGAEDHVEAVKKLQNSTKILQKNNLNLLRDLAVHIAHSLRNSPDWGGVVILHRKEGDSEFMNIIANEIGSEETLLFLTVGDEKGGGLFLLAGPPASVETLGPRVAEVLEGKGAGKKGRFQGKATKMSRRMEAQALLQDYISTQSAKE
# Chain of UniProt P55196 (P55196 whole entry, looked up): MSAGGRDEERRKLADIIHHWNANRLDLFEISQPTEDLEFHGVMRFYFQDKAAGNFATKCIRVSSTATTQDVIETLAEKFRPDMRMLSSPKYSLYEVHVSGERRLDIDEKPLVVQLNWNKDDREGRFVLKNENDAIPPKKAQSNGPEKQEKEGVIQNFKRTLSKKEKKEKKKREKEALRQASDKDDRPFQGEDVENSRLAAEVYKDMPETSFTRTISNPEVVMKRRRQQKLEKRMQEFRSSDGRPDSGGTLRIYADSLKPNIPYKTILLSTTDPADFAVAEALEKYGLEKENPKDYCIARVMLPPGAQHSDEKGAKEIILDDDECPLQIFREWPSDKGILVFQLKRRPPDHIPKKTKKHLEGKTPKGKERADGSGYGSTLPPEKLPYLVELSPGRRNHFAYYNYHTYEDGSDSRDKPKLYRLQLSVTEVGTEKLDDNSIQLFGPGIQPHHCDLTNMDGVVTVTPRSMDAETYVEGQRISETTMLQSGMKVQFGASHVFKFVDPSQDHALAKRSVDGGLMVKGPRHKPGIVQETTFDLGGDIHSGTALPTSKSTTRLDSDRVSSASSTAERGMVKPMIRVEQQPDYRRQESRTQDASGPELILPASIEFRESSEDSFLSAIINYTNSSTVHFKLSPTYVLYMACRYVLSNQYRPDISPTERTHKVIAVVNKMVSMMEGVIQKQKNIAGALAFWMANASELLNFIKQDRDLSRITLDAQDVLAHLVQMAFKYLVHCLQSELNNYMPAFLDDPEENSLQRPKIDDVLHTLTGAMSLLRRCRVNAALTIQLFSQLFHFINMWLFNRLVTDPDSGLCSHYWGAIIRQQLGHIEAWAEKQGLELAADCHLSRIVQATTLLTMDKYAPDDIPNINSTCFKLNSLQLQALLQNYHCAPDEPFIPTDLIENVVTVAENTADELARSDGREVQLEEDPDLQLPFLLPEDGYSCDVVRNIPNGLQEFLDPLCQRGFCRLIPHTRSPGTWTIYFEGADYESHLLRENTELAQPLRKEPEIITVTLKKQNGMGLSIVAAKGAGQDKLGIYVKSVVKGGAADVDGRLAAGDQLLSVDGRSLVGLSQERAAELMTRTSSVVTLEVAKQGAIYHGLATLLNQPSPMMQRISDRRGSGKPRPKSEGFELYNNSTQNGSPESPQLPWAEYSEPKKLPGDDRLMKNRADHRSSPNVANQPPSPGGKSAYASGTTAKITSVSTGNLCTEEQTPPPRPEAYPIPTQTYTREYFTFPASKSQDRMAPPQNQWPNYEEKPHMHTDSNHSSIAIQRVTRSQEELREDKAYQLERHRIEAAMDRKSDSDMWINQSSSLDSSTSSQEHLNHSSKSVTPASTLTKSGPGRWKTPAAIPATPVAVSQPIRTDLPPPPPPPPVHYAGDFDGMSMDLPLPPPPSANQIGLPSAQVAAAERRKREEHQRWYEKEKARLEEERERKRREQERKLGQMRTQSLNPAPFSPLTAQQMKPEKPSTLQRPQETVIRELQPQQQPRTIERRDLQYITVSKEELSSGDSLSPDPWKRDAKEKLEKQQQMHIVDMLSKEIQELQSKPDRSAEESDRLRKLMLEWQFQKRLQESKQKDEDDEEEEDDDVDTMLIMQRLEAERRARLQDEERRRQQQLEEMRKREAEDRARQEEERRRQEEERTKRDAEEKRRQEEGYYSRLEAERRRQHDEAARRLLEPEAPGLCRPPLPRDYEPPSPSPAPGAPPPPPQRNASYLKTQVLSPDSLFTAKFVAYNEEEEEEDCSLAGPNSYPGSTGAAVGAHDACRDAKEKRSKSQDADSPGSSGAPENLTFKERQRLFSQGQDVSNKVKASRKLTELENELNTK
# Chain of UniProt Q8NHH9 (Q8NHH9 whole entry, looked up): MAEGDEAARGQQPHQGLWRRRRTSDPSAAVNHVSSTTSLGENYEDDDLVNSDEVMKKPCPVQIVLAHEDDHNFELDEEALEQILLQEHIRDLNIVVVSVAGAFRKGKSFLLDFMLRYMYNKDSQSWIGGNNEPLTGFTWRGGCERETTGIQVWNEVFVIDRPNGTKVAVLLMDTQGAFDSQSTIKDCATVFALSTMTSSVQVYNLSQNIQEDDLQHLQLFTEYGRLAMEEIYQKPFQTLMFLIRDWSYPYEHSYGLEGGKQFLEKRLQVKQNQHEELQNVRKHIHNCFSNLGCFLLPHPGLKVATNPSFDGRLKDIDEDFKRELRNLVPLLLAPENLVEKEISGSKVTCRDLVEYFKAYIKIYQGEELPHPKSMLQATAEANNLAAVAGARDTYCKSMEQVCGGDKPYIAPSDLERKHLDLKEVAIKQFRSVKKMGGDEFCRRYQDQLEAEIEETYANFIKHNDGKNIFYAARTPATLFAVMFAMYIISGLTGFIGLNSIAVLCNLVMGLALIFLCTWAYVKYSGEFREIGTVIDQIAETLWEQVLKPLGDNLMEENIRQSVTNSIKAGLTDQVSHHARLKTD
# Chain of UniProt Q9Y4P1 (Q9Y4P1 whole entry, looked up): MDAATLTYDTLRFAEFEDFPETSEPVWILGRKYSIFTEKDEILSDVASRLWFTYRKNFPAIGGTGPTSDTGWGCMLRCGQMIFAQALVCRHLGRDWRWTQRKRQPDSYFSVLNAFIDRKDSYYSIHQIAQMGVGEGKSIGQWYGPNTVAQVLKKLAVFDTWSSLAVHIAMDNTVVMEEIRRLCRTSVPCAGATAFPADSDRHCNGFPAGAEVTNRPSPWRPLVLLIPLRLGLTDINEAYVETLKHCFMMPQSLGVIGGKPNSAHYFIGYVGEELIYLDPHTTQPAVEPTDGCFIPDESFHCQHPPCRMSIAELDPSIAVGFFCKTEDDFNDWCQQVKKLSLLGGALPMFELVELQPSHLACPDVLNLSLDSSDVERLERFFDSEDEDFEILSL
# Chain of UniProt Q93084 (Q93084 whole entry, looked up): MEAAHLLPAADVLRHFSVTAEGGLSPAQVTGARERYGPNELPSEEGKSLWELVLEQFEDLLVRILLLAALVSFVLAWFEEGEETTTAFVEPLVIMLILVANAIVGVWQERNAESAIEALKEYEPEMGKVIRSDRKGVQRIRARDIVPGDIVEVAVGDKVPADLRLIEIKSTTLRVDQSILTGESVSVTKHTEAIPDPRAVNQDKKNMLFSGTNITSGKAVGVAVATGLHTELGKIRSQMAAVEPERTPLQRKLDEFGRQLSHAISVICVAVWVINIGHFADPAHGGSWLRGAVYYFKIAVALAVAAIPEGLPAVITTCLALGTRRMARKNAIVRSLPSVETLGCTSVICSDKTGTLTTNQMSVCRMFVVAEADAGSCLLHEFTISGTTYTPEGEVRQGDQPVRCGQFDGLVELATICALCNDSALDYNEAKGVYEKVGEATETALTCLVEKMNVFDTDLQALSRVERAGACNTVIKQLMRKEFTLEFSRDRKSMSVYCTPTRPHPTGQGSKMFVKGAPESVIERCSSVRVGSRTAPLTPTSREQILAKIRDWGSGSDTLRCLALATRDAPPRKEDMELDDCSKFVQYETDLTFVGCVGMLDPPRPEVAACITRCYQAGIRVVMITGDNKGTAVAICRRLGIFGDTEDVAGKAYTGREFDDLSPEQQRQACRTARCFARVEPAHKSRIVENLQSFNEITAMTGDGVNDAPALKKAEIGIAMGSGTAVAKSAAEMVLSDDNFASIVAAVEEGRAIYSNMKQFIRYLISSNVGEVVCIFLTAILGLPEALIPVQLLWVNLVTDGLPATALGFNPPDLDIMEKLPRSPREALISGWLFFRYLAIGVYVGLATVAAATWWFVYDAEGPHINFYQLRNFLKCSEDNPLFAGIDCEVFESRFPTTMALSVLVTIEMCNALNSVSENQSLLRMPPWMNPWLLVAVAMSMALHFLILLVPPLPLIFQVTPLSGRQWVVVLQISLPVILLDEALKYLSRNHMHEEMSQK
# Chain of UniProt Q9UHQ4 (Q9UHQ4 whole entry, looked up): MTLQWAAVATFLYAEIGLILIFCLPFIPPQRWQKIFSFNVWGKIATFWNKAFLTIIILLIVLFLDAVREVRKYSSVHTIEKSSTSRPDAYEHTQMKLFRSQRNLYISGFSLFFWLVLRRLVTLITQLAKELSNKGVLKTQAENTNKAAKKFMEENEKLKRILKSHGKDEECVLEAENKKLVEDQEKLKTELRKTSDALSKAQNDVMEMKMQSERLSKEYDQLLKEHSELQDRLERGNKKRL
# Chain of UniProt Q9Y679 (Q9Y679 whole entry, looked up): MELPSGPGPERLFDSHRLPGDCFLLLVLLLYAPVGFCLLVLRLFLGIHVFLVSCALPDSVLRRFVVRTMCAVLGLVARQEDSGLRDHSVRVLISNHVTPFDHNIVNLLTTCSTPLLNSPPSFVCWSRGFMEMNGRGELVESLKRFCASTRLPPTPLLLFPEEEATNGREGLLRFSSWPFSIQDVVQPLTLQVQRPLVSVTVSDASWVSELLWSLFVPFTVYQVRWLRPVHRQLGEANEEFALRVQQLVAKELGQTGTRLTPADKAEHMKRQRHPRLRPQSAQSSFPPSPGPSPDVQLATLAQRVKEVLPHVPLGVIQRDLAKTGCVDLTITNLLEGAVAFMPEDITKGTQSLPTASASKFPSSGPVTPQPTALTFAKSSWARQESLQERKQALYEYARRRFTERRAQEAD
# Chain of UniProt P56385 (P56385 whole entry, looked up): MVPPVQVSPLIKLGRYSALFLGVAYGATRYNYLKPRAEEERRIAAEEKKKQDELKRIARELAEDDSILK
Target,log2 fold change (erlotinib),log2 fold change [1],log2 fold change [2],log2 fold change [3],log2 fold change [4],log2 fold change [5],log2 fold change [6],log2 fold change [7],log2 fold change [8],log2 fold change [9],log2 fold change (IRAK-1-4 Inhibitor I),log2 fold change (ibrutinib),log2 fold change [10],log2 fold change (ralimetinib),log2 fold change [11],log2 fold change [12],log2 fold change [13],log2 fold change (pinometostat),log2 fold change [14],log2 fold change [15]
ADRM1 (UniProt Q16186),-0.069,-0.038,-0.007,0.006,0.034,0.033,0.028,0.046,-0.017,-0.076,-0.096,-0.111,0.033,0.065,-0.077,-0.005,-0.064,0.015,-0.022,0.04
ATP5ME (UniProt P56385),0.013,0.037,0.136,-0.007,0.085,0.051,0.023,0.002,-0.051,0.013,-0.003,-0.002,-0.019,-0.04,-0.044,0.031,0.011,-0.036,0.011,0.039
ALDH1B1 (UniProt P30837),0,0.073,0.066,0.081,0.062,-0.009,0.044,0.065,-0.028,0.043,0.051,0.031,-0.009,-0.004,-0.072,0.132,-0.01,-0.022,-0.054,0.221
BCAP29 isoform 2 (UniProt Q9UHQ4),-0.02,0.002,0.077,0.062,-0.026,0.086,-0.034,0.038,0.062,-0.022,0.051,-0.014,0.011,-0.094,0.111,-0.106,0.007,-0.012,0.026,0.052
AUP1 (UniProt Q9Y679),0.018,0.055,0.068,0.049,0.006,0.055,0.078,0.004,-0.031,-0.018,0.035,-0.026,0.003,0.007,-0.164,-0.482 (active),-0.033,0.011,-0.036,0.08
BZW1 isoform 3 (UniProt Q7L1Q6),0.049,0.176,-0.001,-0.088,0.054,0.019,0.042,0.039,-0.059,-0.101,-0.118,-0.123,0.005,0.049,-0.296,-0.422 (active),0.007,0.123,0.006,0.068
AFDN isoform 5 (UniProt P55196),-0.005,0.101,0.021,0.01,-0.02,0,0.012,-0.005,-0.049,0.038,-0.018,-0.012,-0.19,-0.002,-0.125,-0.082,0.01,0.004,0.007,0.049
ARL2BP (UniProt Q9Y2Y0),-0.048,0.014,0.041,-0.02,0.093,0.104,0.037,-0.047,-0.008,-0.072,-0.053,-0.009,0.03,0.01,-0.127,-0.269,-0.011,-0.037,-0.002,-0.028
AARSD1 isoform 3 (UniProt Q9BTE6),0.05,-0.736 (active),0.113,-0.014,-0.027,0.008,-0.015,0.053,-0.006,-0.086,0.002,-0.074,0.029,-0.038,-0.017,-0.177,0.069,-0.01,-0.027,-0.126
ATP6V0A2 (UniProt Q9Y487),-0.009,0,-0.045,0.031,-0.025,0.031,0.024,0.041,-0.016,0.002,-0.006,-0.026,-0.017,0.057,-0.01,-0.297 (active),0.049,0.054,0.008,0.003
ATP2A3 isoform 2 (UniProt Q93084),-0.002,-0.002,0.053,-0.002,-0.014,0.014,-0.003,-0.04,-0.025,0.059,0.038,-0.013,0.001,-0.023,0.018,-0.295 (active),-0.044,0.005,0.012,-0.009
AKT1 (UniProt P31749),0.095,0.034,0.101,-0.067,0,0.184,0.117,0.059,-0.026,0.164,-0.014,-0.244,0.03,-0.023,0.01,-0.141,0.07,-0.051,-0.161,-0.038
ALG11 (UniProt Q2TAA5),-0.015,0.042,0.075,0.013,0.074,0.054,0.009,-0.048,-0.045,-0.014,0.003,0.09,0.053,-0.014,-0.112,0.037,-0.064,0.032,0.002,0.23 (active)
ATL2 (UniProt Q8NHH9),-0.004,0,0.081,0.004,0.049,0.012,0.049,0.014,0.077,0,0.011,0.006,-0.058,-0.116,-0.087,0.054,-0.001,0.035,-0.016,0.169
ATG4B isoform 2 (UniProt Q9Y4P1),-0.008,0.078,0.017,0.178,0.118,0.089,0.143,-0.046,-0.087,-0.033,0.127,-0.038,-0.102,0.134,-0.194,-0.299,-0.137,-0.013,-0.031,0.114
ATP9B (UniProt O43861),0.406 (active),0.099,0.01,-0.132,-0.029,-0.045,0.033,-0.038,0.027,-0.064,0.061,-0.068,-0.034,-0.077,-0.054,-0.071,-0.024,-0.064,-0.004,0.003
